According to PubChem BioAssay AID1159580 (chemical genetic matrix, 2015):
Several values for one entry are separate records, joined by “and”; a condition that tells them apart may be missing. Equal values may be shown once. The campaign covered roughly 5,500 compounds. About 2,000 (36%) were called active. Inconclusive results (about 18%) are left out. Cut-off read from the data, not from the text of the source: active = normalized growth mostly below about 0.91 (no sharp cut-off); inconclusive = no clear call, values can overlap the other calls; inactive = mostly above about 0.92. The list shows a part of the results.

Assay: chemical genetic growth profiling, strain panel (AID 1159580);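 note: tested at 20 µM; growth read once vehicle control cultures reached saturation at 30 °C; 1 = growth at the plate median or of vehicle wells; lower values mean less growth of the strain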
Conditions: growth OD
[1] = S. cerevisiae deletion strains, locus YAL013W, strain DEP1, active compounds read low
[2] = S. cerevisiae deletion strains, locus YBR229C, strain ROT2, active compounds read low
[3] = S. cerevisiae deletion strains, locus YDL101C, strain DUN1, active compounds read low
[4] = S. cerevisiae deletion strains, locus YDL134C, strain PPH21, active compounds read low
[5] = S. cerevisiae deletion strains, locus YDR150W, strain NUM1, active compounds read low
[6] = S. cerevisiae deletion strains, locus YEL061C, strain CIN8, active compounds read low
[7] = S. cerevisiae deletion strains, locus YGR078C, strain PAC10, active compounds read low
[8] = S. cerevisiae deletion strains, locus YGR229C, strain SMI1, active compounds read low
[9] = S. cerevisiae deletion strains, locus YHR030C, strain SLT2, active compounds read low
[10] = S. cerevisiae deletion strains, locus YHR087W, strain rtc3, active compounds read low
[11] = S. cerevisiae deletion strains, locus YJL187C, strain SWE1, active compounds read low
[12] = S. cerevisiae deletion strains, locus YJR043C, strain POL32, active compounds read low
[13] = S. cerevisiae deletion strains, locus YJR075W, strain HOC1, active compounds read low
[14] = S. cerevisiae deletion strains, locus YKL190W, strain CNB1, active compounds read low
[15] = S. cerevisiae deletion strains, locus YLR039C, strain RIC1, active compounds read low
[16] = S. cerevisiae deletion strains, locus YLR058C, strain SHM2 (second series), active compounds read low
[17] = S. cerevisiae deletion strains, locus YLR085C, strain ARP6, active compounds read low
[18] = S. cerevisiae deletion strains, locus YLR262C, strain YPT6, active compounds read low
[19] = S. cerevisiae deletion strains, locus YML094W, strain GIM5, active compounds read low
[20] = S. cerevisiae deletion strains, locus YMR219W, strain ESC1, active compounds read low
[21] = S. cerevisiae deletion strains, locus YMR263W, strain SAP30, active compounds read low
[22] = S. cerevisiae deletion strains, locus YNL153C, strain GIM3, active compounds read low
[23] = S. cerevisiae deletion strains, locus YNL298W, strain CLA4 (second series), active compounds read low
[24] = S. cerevisiae deletion strains, locus YNL322C, strain KRE1, active compounds read low
[25] = S. cerevisiae deletion strains, locus YNR030W, strain Alg12, active compounds read low
[26] = S. cerevisiae deletion strains, locus YOL006C, strain TOP1, active compounds read low
[27] = S. cerevisiae deletion strains, locus YPL055C, strain LGE1, active compounds read low
[28] = S. cerevisiae deletion strains, locus YPL241C, strain CIN2, active compounds read low
[29] = S. cerevisiae deletion strains, locus YPR135W, strain CTF4, active compounds read low
[30] = S. cerevisiae deletion strains, locus YMR307W, strain GAS1, active compounds read low
[31] = S. cerevisiae deletion strains, locus YNL128W, strain TEP1, active compounds read low
[32] = S. cerevisiae strains, strain wild type, active compounds read low

Measured: normalized growth

N#Cc1ccc([N+](=O)[O-])s1
inactive: [8] 0.992 | [24] 1.01
active: [1] 0.726 | [2] 0.446 | [3] 0.201 | [4] 0.0493 | [5] 0.681 | [6] 0.194 | [7] 0.385 | [9] 0.0826 | [10] 0.379 | [11] 0.261 | [12] 0.564 | [13] 0.198 | [14] 0.0802 | [15] 0.346 | [16] 0.461 | [17] 0.121 | [18] 0.588 | [19] 0.271 | [20] 0.7 | [21] 0.46 | [22] 0.382 | [23] 0.105 | [25] 0.096 | [26] 0.115 | [27] 0.547 | [28] 0.0815 | [29] 0.186

N#CC(C#N)=Cc1ccc([N+](=O)[O-])c(O)c1
inactive: S. cerevisiae deletion strains, locus YAL040C, strain CLN3, active compounds read low 1.04 | S. cerevisiae deletion strains, locus YCL061C, strain MRC1 (second series), active compounds read low 0.991 | S. cerevisiae deletion strains, locus YDR363W, strain ESC2, active compounds read low 0.968 | S. cerevisiae deletion strains, locus YER002W, strain NOP16, active compounds read low 0.956 | [30] 1.01 | [31] 0.966 | S. cerevisiae deletion strains, locus YNL175C, strain NOP13, active compounds read low 0.953 | S. cerevisiae deletion strains, locus YNL197C, strain WHI3, active compounds read low 0.955 | S. cerevisiae deletion strains, locus YNL224C, strain SQS1, active compounds read low 0.988 | S. cerevisiae deletion strains, locus YOR083W, strain WHI5 (second series), active compounds read low 0.992 | [28] 0.988

O=C1CCCc2c1nc(-c1ccccc1)n2O
inactive: [1] 1 | [2] 1 | [3] 1.03 | [5] 0.966 | [6] 1.05 | [7] 1 | [9] 1.05 | [10] 0.999 | [11] 1.02 | [12] 0.995 | [13] 1.01 | [14] 1 | [15] 1.04 | [16] 1.03 | [17] 0.998 | [18] 1.06 | [19] 1.01 | [20] 1.01 | [21] 0.999 | [22] 1.03 | [23] 0.993 | [24] 1.01 | [25] 1.01 | [26] 0.999 | [27] 0.905 | [28] 1.02 | [29] 1

CN1CCc2c(c3ccccc3n2Cc2ccccc2)C1
inactive: [1] 0.927 | [2] 1 | S. cerevisiae deletion strains, locus YCL029C, strain bik1, active compounds read low 1.06 | S. cerevisiae deletion strains, locus YDL035C, strain GPR1, active compounds read low 0.913 | S. cerevisiae deletion strains, locus YDL074C, strain BRE1, active compounds read low 0.819 | [3] 1.02 | [4] 0.987 | S. cerevisiae deletion strains, locus YDL185W, strain tfp1, active compounds read low 1.01 | S. cerevisiae deletion strains, locus YDL192W, strain arf1, active compounds read low 1.01 | S. cerevisiae deletion strains, locus YDR101C, strain arx1, active compounds read low 1 | [5] 1.01 | S. cerevisiae deletion strains, locus YDR162C, strain NBP2, active compounds read low 0.992 | S. cerevisiae deletion strains, locus YDR318W, strain mcm21, active compounds read low 0.992 | S. cerevisiae deletion strains, locus YDR388W, active compounds read low 0.981 | S. cerevisiae deletion strains, locus YDR502C, strain sam2, active compounds read low 0.953 | [6] 1 | S. cerevisiae deletion strains, locus YER110C, active compounds read low 1.01 | S. cerevisiae deletion strains, locus YER155C, strain BEM2, active compounds read low 1.02 | S. cerevisiae deletion strains, locus YER167W, strain BCK2, active compounds read low 0.98 | S. cerevisiae deletion strains, locus YGL078C, strain dbp3, active compounds read low 1.01 | S. cerevisiae deletion strains, locus YGL086W, strain mad1, active compounds read low 0.963 | S. cerevisiae deletion strains, locus YGL248W, strain PDE1, active compounds read low 0.998 | [7] 0.932 | [9] 0.949 and 1.03 | S. cerevisiae deletion strains, locus YHR079C, strain IRE1 (second series), active compounds read low 1.01 | S. cerevisiae deletion strains, locus YHR079C, strain IRE1, active compounds read low 1.03 | S. cerevisiae deletion strains, locus YHR094C, strain hxt1, active compounds read low 1.01 | S. cerevisiae deletion strains, locus YHR129C, strain ARP1, active compounds read low 1.01 | S. cerevisiae deletion strains, locus YHR200W, strain rpn10, active compounds read low 0.999 | S. cerevisiae deletion strains, locus YIL066C, strain RNR3, active compounds read low 0.951 | S. cerevisiae deletion strains, locus YIL073C, strain SPO22, active compounds read low 0.956 | S. cerevisiae deletion strains, locus YIL125W, strain kgd1, active compounds read low 0.996 | S. cerevisiae deletion strains, locus YIR030C, strain dcg1, active compounds read low 1.01 | S. cerevisiae deletion strains, locus YJL095W, strain BCK1, active compounds read low 0.847 and 1.02 | S. cerevisiae deletion strains, locus YJL134W, strain LCB3, active compounds read low 1 | S. cerevisiae deletion strains, locus YJL168C, strain set2, active compounds read low 1.02 | S. cerevisiae deletion strains, locus YJL187C, strain SWE1 (second series), active compounds read low 0.96 | [12] 1.06 | S. cerevisiae deletion strains, locus YJR066W, strain TOR1, active compounds read low 0.949 | [13] 0.934 | S. cerevisiae deletion strains, locus YKL009W, strain mrt4, active compounds read low 0.934 | S. cerevisiae deletion strains, locus YKL068W, active compounds read low 0.995 | S. cerevisiae deletion strains, locus YKL085W, strain MDH1 (second series), active compounds read low 0.99 | S. cerevisiae deletion strains, locus YKL085W, strain MDH1, active compounds read low 0.99 | [14] 0.996 | S. cerevisiae deletion strains, locus YKR001C, strain vps1, active compounds read low 1.01 | S. cerevisiae deletion strains, locus YLR058C, strain SHM2, active compounds read low 0.998 | S. cerevisiae deletion strains, locus YLR102C, strain apc9, active compounds read low 1.01 | S. cerevisiae deletion strains, locus YLR113W, strain HOG1, active compounds read low 0.995 | S. cerevisiae deletion strains, locus YLR268W, strain sec22, active compounds read low 1.03 | S. cerevisiae deletion strains, locus YLR330W, strain CHS5, active compounds read low 1.01 | S. cerevisiae deletion strains, locus YLR371W, strain rom2, active compounds read low 1.01 | S. cerevisiae deletion strains, locus YML016C, strain PPZ1, active compounds read low 1 | S. cerevisiae deletion strains, locus YML032C, strain rad52, active compounds read low 0.995 | S. cerevisiae deletion strains, locus YML124C, strain tub3, active compounds read low 1.02 | S. cerevisiae deletion strains, locus YMR078C, strain ctf18, active compounds read low 1.01 | S. cerevisiae deletion strains, locus YMR223W, strain ubp8, active compounds read low 0.953 | [21] 0.912 | [30] 0.979 | S. cerevisiae deletion strains, locus YNL067W, strain RPL9B, active compounds read low 0.959 | [22] 0.945 | S. cerevisiae deletion strains, locus YNL183C, strain NPR1, active compounds read low 0.96 | S. cerevisiae deletion strains, locus YNL233W, strain BNI4, active compounds read low 0.956 | S. cerevisiae deletion strains, locus YNL250W, strain rad50, active compounds read low 1.01 | S. cerevisiae deletion strains, locus YNL271C, strain bni1, active compounds read low 1.02 | S. cerevisiae deletion strains, locus YNL298W, strain CLA4, active compounds read low 1 | S. cerevisiae deletion strains, locus YNL307C, strain MCK1, active compounds read low 0.924 | [24] 1.01 | S. cerevisiae deletion strains, locus YNR052C, strain pop2, active compounds read low 0.98 | [26] 0.555 | S. cerevisiae deletion strains, locus YOL012C, strain htz1 1.16 | S. cerevisiae deletion strains, locus YOL147C, strain pex11, active compounds read low 1.01 | S. cerevisiae deletion strains, locus YOR061W, strain CKA2, active compounds read low 0.977 | S. cerevisiae deletion strains, locus YOR069W, strain VPS5, active compounds read low 1 | S. cerevisiae deletion strains, locus YOR136W, strain idh2, active compounds read low 0.996 | S. cerevisiae deletion strains, locus YOR144C, strain elg1, active compounds read low 1.01 | S. cerevisiae deletion strains, locus YOR184W, strain ser1, active compounds read low 0.983 | S. cerevisiae deletion strains, locus YOR231W, strain MKK1, active compounds read low 1.03 | S. cerevisiae deletion strains, locus YOR316C, strain cot1, active compounds read low 1.01 | [28] 1 | S. cerevisiae deletion strains, locus YPL256C, strain CLN2, active compounds read low 1.06 | S. cerevisiae deletion strains, locus YPR119W, strain clb2, active compounds read low 1.02 | S. cerevisiae deletion strains, locus YPR141C, strain kar3, active compounds read low 0.999 | S. cerevisiae deletion strains, locus YPR163C, strain tif3, active compounds read low 0.991 | S. cerevisiae deletion strains, locus YPR167C, strain met16, active compounds read low 1 | S. cerevisiae deletion strains, strain wtn01, active compounds read low 0.975 | [32] 0.947
active: S. cerevisiae deletion strains, locus YBR021W, strain FUR4, active compounds read low 0.631 | S. cerevisiae deletion strains, locus YGR135W, strain pre9, active compounds read low 0.863 | [8] 0.577 | S. cerevisiae deletion strains, locus YGR252W, strain gcn5, active compounds read low 0.646 | [15] 1.4 [resistant] | [18] 1.56 [resistant] | S. cerevisiae deletion strains, locus YLR342W, strain FKS1 (second series), active compounds read low 0.64 | S. cerevisiae deletion strains, locus YLR418C, strain cdc73, active compounds read low 0.714 | [31] 0.58 | [27] 0.731

O=C1CCCc2c1c1ccccc1n2Cc1ccccc1
active: [15] 0.753 | [18] 0.75
inactive: [1] 0.99 | [2] 0.978 | [3] 0.974 | [4] 0.989 | [5] 0.893 | [6] 0.961 | [7] 0.972 | [9] 0.712 | [10] 0.965 | [11] 0.992 | [12] 0.996 | [13] 0.98 | [16] 0.997 | [17] 0.889 | [19] 0.91 | [20] 0.975 | [21] 0.94 | [30] 0.973 | [22] 0.98 | [23] 0.95 | [24] 0.974 | [25] 0.951 | [27] 0.933 | [28] 0.987 | [29] 0.839 | [32] 0.974
